What was measured:
Settings in all cases: concentration: 1 μM, replicates: in singlicate; n = 1
CAMKK2 = tested on: CAMKK2
CASK = tested on: CASK
CDC2L1 = tested on: T1, CDC2L1
T1 construct: gene CDK11B

CDC2L2 = tested on: CDC2L2
CDC2L5 = tested on: T2, CDC2L5
T2 construct: gene CDK13

CDK11 = tested on: T3, CDK11
T3 construct: gene CDK19

CDK2 = tested on: CDK2
CDK3 = tested on: CDK3
CDK4-cyclinD1 = tested on: CDK4-cyclinD1
CDK4-cyclinD3 = tested on: CDK4-cyclinD3
CDK4 = tested on: CDK4
CDK5 = tested on: CDK5
CDK7 = tested on: CDK7
CDK8 = tested on: CDK8
CDK9 = tested on: CDK9
CDKL1 = tested on: CDKL1
CDKL2 = tested on: CDKL2
CDKL3 = tested on: CDKL3
CDKL5 = tested on: CDKL5
CHEK1 = tested on: CHEK1
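Further: KINOMEscan kinase panel screen.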

| SMILES | %Inh (CAMKK2) | %Inh (CASK) | %Inh (CDC2L1) | %Inh (CDC2L2) | %Inh (CDC2L5) | %Inh (CDK11) | %Inh (CDK2) | %Inh (CDK3) | %Inh (CDK4-cyclinD1) | %Inh (CDK4-cyclinD3) | %Inh (CDK4) | %Inh (CDK5) | %Inh (CDK7) | %Inh (CDK8) | %Inh (CDK9) | %Inh (CDKL1) | %Inh (CDKL2) | %Inh (CDKL3) | %Inh (CDKL5) | %Inh (CHEK1) |
| --- | --- | --- | --- | --- | --- | --- | --- | --- | --- | --- | --- | --- | --- | --- | --- | --- | --- | --- | --- | --- |
| NC(=O)c1nnc2ccccc2c1N | 0% | 36% | 7% | 25% | 11% | 3% | 6% | 19% | 32% | 0% | 0% | 0% | 14% | 26% | 15% | 44% | 1% | 17% | 9% | 0% |
| CC(C)(C)c1ccc(C(=O)Nc2cn3cc(-c4cccnc4)ccc3n2)cc1 | 18% | 0% | 11% | 17% | 0% | 9% | 3% | 10% | 29% | 0% | 0% | 3% | 35% | 6% | 12% | 39% | 6% | 20% | 0% | 25% |
| O=S(=O)(c1ccc(-c2ccnc3[nH]ccc23)cc1)N1CCCC1 [GSK846226] | 23% | 5% | 0% | 17% | 0% | 2% | 0% | 1% | 0% | 0% | 0% | 0% | 2% | 0% | 0% | 7% | 5% | 0% | 4% | 0% |
| Cc1cccc(-c2nc(Nc3ccncc3)c3ccccc3n2)n1 [GW855857] | 7% | 0% | 0% | 0% | 0% | 0% | 0% | 20% | 13% | 0% | 0% | 0% | 0% | 65% | 0% | 47% | 10% | 0% | 0% | 0% |
| O=c1cc(N2CCOCC2)nc2n(Cc3cccc(Cl)c3Cl)ccn12 [GSK2286295] | 16% | 9% | 13% | 16% | 0% | 23% | 0% | 0% | 0% | 0% | 0% | 0% | 0% | 0% | 14% | 0% | 7% | 0% | 2% | 0% |
| Cc1c(Cn2ccn3c(=O)cc(N4CCOCC4)nc23)cccc1C(F)(F)F [GSK2289044] | 18% | 14% | 0% | 13% | 0% | 0% | 0% | 9% | 0% | 0% | 4% | 0% | 0% | 0% | 0% | 3% | 10% | 0% | 16% | 0% |
| Cc1cccc(-c2nc(Nc3ccc4[nH]ncc4c3)c3ccccc3n2)n1 [GW857175] | 0% | 45% | 12% | 9% | 20% | 0% | 0% | 0% | 23% | 0% | 0% | 3% | 8% | 0% | 0% | 0% | 7% | 4% | 18% | 4% |
| O=C(Nc1n[nH]c2cc(-c3cccc(F)c3F)ccc12)C1CC1 [SB-733894] | 13% | 30% | 2% | 0% | 8% | 5% | 22% | 0% | 0% | 30% | 0% | 0% | 17% | 89% | 5% | 37% | 95% | 48% | 0% | 3% |
| COc1cc2ncn(-c3cc(OCC4CCCO4)c(C(N)=O)s3)c2cc1OC (stereo not shown) [GSK204607] | 8% | 0% | 0% | 8% | 0% | 0% | 0% | 0% | 0% | 0% | 13% | 0% | 4% | 32% | 0% | 11% | 1% | 0% | 0% | 0% |
| CC1=C(C(=O)Nc2cc3cn[nH]c3cc2F)C(c2ccc(C(F)(F)F)cc2)CC(=O)N1 (stereo not shown) [GSK429286] | 14% | 43% | 0% | 13% | 0% | 7% | 0% | 18% | 0% | 0% | 11% | 0% | 0% | 18% | 0% | 0% | 4% | 0% | 10% | 7% |
| COC(=O)c1c(-c2ccccc2)c2cc(OC)ccc2c(=O)n1Cc1ccccc1 | 17% | 0% | 7% | 3% | 0% | 12% | 2% | 10% | 0% | 0% | 0% | 11% | 15% | 7% | 9% | 3% | 13% | 12% | 0% | 0% |
| COc1cc(Nc2nccc(N3CCC(NC(=O)Nc4cc(C)ccc4C)C3)n2)cc(OC)c1OC (stereo not shown) [GSK1379762] | 0% | 42% | 0% | 0% | 0% | 17% | 0% | 15% | 0% | 0% | 0% | 0% | 0% | 20% | 0% | 0% | 41% | 0% | 7% | 25% |
| Cc1ccc(C(=O)Nc2ccc(Nc3ccnc4cc(-c5ccccn5)ccc34)cc2O)cc1.Cl [GW440146] | 0% | 3% | 0% | 11% | 0% | 0% | 0% | 5% | 16% | 0% | 32% | 0% | 0% | 23% | 0% | 0% | 18% | 0% | 2% | 0% |
| COc1cc2nccc(Nc3ccc(NC(=O)c4ccc(C)cc4)c(O)c3)c2cc1OC.Cl [GW440132] | 32% | 2% | 0% | 3% | 0% | 5% | 0% | 9% | 0% | 0% | 35% | 0% | 75% | 33% | 0% | 4% | 13% | 0% | 0% | 0% |
| Cc1ccccc1-n1cnc2c(N)ncnc21 [SKF-97510] | 8% | 0% | 0% | 1% | 0% | 0% | 0% | 0% | 0% | 0% | 0% | 0% | 0% | 0% | 0% | 14% | 0% | 39% | 0% | 5% |
| COc1ccc(C2=C(Nc3cccc(C(=O)O)c3)C(=O)NC2=O)cc1 [SB-390765] | 7% | 15% | 17% | 13% | 8% | 0% | 12% | 7% | 0% | 0% | 51% | 16% | 3% | 0% | 1% | 0% | 37% | 0% | 13% | 0% |
| O=C(Nc1ccc2c(c1)OCO2)NC1CCN(c2ccnc(Nc3ccc(F)cc3)n2)C1 (stereo not shown) [GSK1379724] | 3% | 21% | 0% | 0% | 0% | 40% | 0% | 8% | 0% | 0% | 0% | 0% | 0% | 33% | 0% | 0% | 49% | 0% | 3% | 0% |
| CS(=O)(=O)c1ccc(-c2nc3n(c2-c2ccncc2)CCC3)cc1 [SKF-105942] | 0% | 26% | 100% | 0% | 0% | 0% | 0% | 28% | 0% | 6% | 9% | 0% | 0% | 0% | 100% | 28% | 17% | 0% | 4% | 0% |
| Cn1cncc1-c1ccc2ncnc(Nc3ccc(OCc4ccccc4)cc3)c2c1 [GW320571] | 0% | 0% | 0% | 0% | 0% | 10% | 4% | 2% | 0% | 13% | 0% | 3% | 0% | 29% | 0% | 0% | 19% | 0% | 0% | 15% |
| COc1cccc(NC(=O)NC2CCN(c3ccnc(Nc4ccc(F)cc4)n3)C2)c1 (stereo not shown) [GSK1379721] | 14% | 7% | 0% | 14% | 0% | 59% | 0% | 18% | 0% | 0% | 0% | 0% | 0% | 61% | 14% | 5% | 61% | 0% | 7% | 2% |

From PMC5540273 (PLoS ONE, 2017)
